Measured values from PubChem BioAssay AID1445 (SRMLSC, 2008).
In all, about 220,000 compounds went through this assay and about 910 (0.41%) were called active.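 How the source made its calls: active means primary inhibition above the hit cutoff, then over 50% inhibition at one or more dose response concentrations (cut at about 23% in these data, passing the limit was not always enough); inconclusive means conflicting primary data, or primary hits not chosen for dose response; inactive means low primary inhibition, or under 50% at every dose.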 Only a selection was taken, and actives are over-represented in it overall. Results with a measured potency or affinity are listed apart.

target: Aminopeptidase N (Plasmodium falciparum (isolate 3D7)) (UniProt O96935); test: P. falciparum M1AAP inhibitors, biochemical, fluorogenic H-Leu-NHMec substrate, 1536-well (AID 1445); conditions: recombinant M1AAP, H-Leu-NHMec fluorogenic kinetic assay; at 30 µM, hits give high values unless noted;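 further: plate controls were DMSO full reaction for no effect and no enzyme background for full effect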
Sequence (O96935 whole entry, looked up): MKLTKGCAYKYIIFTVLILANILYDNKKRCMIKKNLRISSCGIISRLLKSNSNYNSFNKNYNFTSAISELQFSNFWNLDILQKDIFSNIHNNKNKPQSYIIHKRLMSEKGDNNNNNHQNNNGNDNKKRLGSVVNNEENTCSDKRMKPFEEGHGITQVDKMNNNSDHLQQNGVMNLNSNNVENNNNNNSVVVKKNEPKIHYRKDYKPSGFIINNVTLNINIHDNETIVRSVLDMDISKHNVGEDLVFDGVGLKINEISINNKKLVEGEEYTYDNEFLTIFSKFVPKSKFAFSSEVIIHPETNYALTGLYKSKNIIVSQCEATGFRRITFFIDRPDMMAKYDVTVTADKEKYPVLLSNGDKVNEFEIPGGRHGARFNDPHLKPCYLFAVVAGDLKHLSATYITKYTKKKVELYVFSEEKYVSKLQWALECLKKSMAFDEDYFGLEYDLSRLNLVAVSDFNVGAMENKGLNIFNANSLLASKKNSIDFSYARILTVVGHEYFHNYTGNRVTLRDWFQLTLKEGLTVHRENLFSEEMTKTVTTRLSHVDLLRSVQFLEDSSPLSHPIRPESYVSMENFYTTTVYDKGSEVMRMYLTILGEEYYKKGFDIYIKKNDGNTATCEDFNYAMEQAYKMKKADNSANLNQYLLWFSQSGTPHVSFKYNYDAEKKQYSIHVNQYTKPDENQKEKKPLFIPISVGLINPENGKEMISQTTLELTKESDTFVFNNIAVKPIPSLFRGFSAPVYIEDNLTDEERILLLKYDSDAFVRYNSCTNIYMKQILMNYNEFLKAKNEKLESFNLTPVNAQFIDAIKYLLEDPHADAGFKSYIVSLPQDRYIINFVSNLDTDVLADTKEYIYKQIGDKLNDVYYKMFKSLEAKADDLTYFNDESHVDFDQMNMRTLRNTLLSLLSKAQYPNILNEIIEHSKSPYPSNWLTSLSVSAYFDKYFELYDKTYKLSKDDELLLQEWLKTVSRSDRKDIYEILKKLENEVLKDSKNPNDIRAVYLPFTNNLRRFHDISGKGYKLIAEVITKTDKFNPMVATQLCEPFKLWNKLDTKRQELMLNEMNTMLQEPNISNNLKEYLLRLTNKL

`O=C(CCN1C(=O)/C(=C/c2ccc(F)cc2)SC1=S)NNC(=O)c1ccncc1` was tested. Which inhibition did it give?
The inhibition was -9.67% (inactive).

`CC(Sc1nc(N)cc(=O)[nH]1)C(=O)Nc1cccc(Cl)c1` (stereo unspecified) was tested. Which inhibition did it give?
Its inhibition is 14.1% (inactive).

How did the inhibition turn out when `COc1ccc(/C=N/NC(=O)c2ccccc2O)cc1Cn1cc([N+](=O)[O-])cn1` was run?
The inhibition was 5.5% (inactive).

For `Cc1cccc(S(=O)(=O)c2c(N)n(Cc3ccco3)c3nc4ccccc4nc23)c1`, which inhibition is on record?
Its inhibition is 20.6% (inactive).

How did the inhibition turn out when `Cc1[nH]c2ccc(OC(=O)N3CCOCC3)cc2c1C(=O)OC(C)C` was run?
Its inhibition is 8.46% (inactive).

`COC(=O)c1cccc(NC(=O)C2COc3ccccc3O2)c1C` (stereo unspecified) was tested. Which inhibition did it give?
Its inhibition is 3.13% (inactive).

With `Cc1ccc2c(CNCc3ccco3)cc(=O)oc2c1` as the compound, how does the inhibition read?
The inhibition was 7.2% (inactive).

With `CC(C)CCOCC(=O)Oc1ccccc1C(=O)O` as the compound, how does the inhibition read?
The inhibition was -2.22% (inactive).

With `C[C@H](NC(=O)c1nc[nH]c1C(=O)N[C@@H](Cc1ccccc1)C(=O)OC(C)(C)C)c1ccccc1` as the compound, how does the inhibition read?
The inhibition was -12.4% (inactive).

Which inhibition does the source give for `CCC(CC)C(=O)NN(C(=O)c1ccncc1)C1CC(=O)N(c2ccccc2)C1=O` (stereo unspecified) here?
The inhibition was 0.84% (inactive).

How did the inhibition turn out when `COc1cc(NC(=S)N2CCCC(CO)C2)cc(OC)c1` (stereo unspecified) was run?
The inhibition was -7.92% (inactive).

With `CCN1C(=O)[C@H]2[C@H]3[C@H](O)[C@H](O)C/C(=N\O[C@H](C)c4cn([C@H](CO)Cc5ccccc5)nn4)[C@@H]3CC[C@H]2C1=O` as the compound, how does the inhibition read?
The inhibition was -7.3% (inactive).

`COc1ccc(-c2csc(NC(=O)c3cccs3)c2C(=O)O)cc1OC` was tested. Which inhibition did it give?
The inhibition was 19.5% (inactive).

How did the inhibition turn out when `CCOCCCNc1nc2c(C)cccn2c(=O)c1/C=C1\SC(=S)N(CC(C)C)C1=O` was run?
The inhibition was -0.56% (inactive).

`O=C(Nc1ccc(Br)cc1)c1cccn1-c1ncc(C(F)(F)F)cc1Cl` was tested. Which inhibition did it give?
The inhibition was -0.41% (inactive).

`N/C(Cc1nc(-c2ccc(Br)cc2)cs1)=N\O` was tested. Which inhibition did it give?
Its inhibition is 1.76% (inactive).

Which inhibition does the source give for `CC(C)C[C@H](NC(=O)c1nc[nH]c1C(=O)N1CCN(C(=O)OC(C)(C)C)CC1)C(=O)OC(C)(C)C` here?
The inhibition was 14.4% (inactive).

`N=c1c(C(=O)NCc2ccc(F)cc2)cc2c(=O)n3ccccc3nc2n1CCCN1CCOCC1` was tested. Which inhibition did it give?
The inhibition was 5.69% (inactive).

Which inhibition does the source give for `Cc1nn(-c2ccccc2)c(N)c1C1(O)C(=O)N(C)c2ccccc21` (stereo unspecified) here?
Its inhibition is 1.69% (inactive).

With `N#Cc1cc2c(nc1SCc1ccccc1)CCCCC2` as the compound, how does the inhibition read?
Its inhibition is 5.06% (inactive).

How did the inhibition turn out when `Cc1ccc(C(=O)NCCN2CCNC2=O)cc1` was run?
Its inhibition is -8.25% (inactive).

How did the inhibition turn out when `C/C(Cl)=C\Cn1c(O)c(N=O)c2ccccc21` was run?
The inhibition was -2.4% (inactive).

How did the inhibition turn out when `CNc1oc(-c2cccs2)nc1C#N` was run?
The inhibition was 13% (inactive).

With `COc1ccc(O)c(C2NC(CC(C)C)(C(=O)O)C3C(=O)N(Cc4ccccc4)C(=O)C23)c1` (stereo unspecified) as the compound, how does the inhibition read?
The inhibition was 13.5% (inactive).

`O=C(O)CCC(=O)N(Cc1cccnc1)Cc1cccc(F)c1` was tested. Which inhibition did it give?
The inhibition was 6.62% (inactive).

For `O=C(CSc1nnc(-c2ccncc2)n1C1CCCCC1)Nc1ccccc1`, which inhibition is on record?
Its inhibition is 0.45% (inactive).

For `N#Cc1c(-c2ccccc2)c(C#N)c2nc3ccccc3n2c1N`, which inhibition is on record?
Its inhibition is 3.17% (inactive).

How did the inhibition turn out when `CCCOC(=O)c1ccc(Oc2c(-c3ccc(OCC)cc3O)n[nH]c2C)cc1` was run?
Its inhibition is -5.24% (inactive).

How did the inhibition turn out when `Cc1ccc(S(=O)(=O)N(C)C)cc1NC(=O)Nc1ccccc1` was run?
The inhibition was 3.2% (inactive).

Which inhibition does the source give for `CN(C(=O)c1c[nH]c(=O)cc1C(F)(F)F)c1ccc(Cl)c(Cl)c1` here?
Its inhibition is -1.25% (inactive).

For `CCn1c2ccccc2c2nnc(SCC(=O)Nc3cc(C)on3)nc21`, which inhibition is on record?
The inhibition was 1.82% (inactive).

`O=C(CN1CCC(NC(=O)c2ccccc2Cl)CC1)NCc1ccco1` was tested. Which inhibition did it give?
Its inhibition is 12.1% (inactive).

For `Cn1c(C(=O)N2CCCC(C(=O)NCc3ccc4c(c3)OCO4)C2)cc2sccc21` (stereo unspecified), which inhibition is on record?
The inhibition was 5.35% (inactive).

`Cc1cc(NC(=O)CSc2nc3ccsc3c(=O)n2CCCCC(=O)O)no1` was tested. Which inhibition did it give?
The inhibition was 7.32% (inactive).

`CCCCN(CC)Cc1c(O)ccc2c(-c3ccccc3)cc(=O)oc12` was tested. Which inhibition did it give?
Its inhibition is 4.82% (inactive).

For `CN1CCN(CC(=O)NC2CCCCC2)CC1`, which inhibition is on record?
The inhibition was -3.84% (inactive).

How did the inhibition turn out when `CCCn1c(=N)c(C(=O)NCC2CCCO2)cc2c(=O)n3cccc(C)c3nc21` (stereo unspecified) was run?
The inhibition was 7.23% (inactive).

For `CC(C)c1cc(C(=O)Nc2sc3c(c2C#N)CCC3)no1`, which inhibition is on record?
The inhibition was 20.6% (inactive).

`COc1cc(/C=C2\SC(c3ccc(C)cc3)=NC2=O)cc(OC)c1OC` was tested. Which inhibition did it give?
The inhibition was -0.48% (inactive).

With `Cc1c(NC(=O)CN2C(=O)NC3(CCCCC3)C2=O)c(=O)n(-c2ccccc2)n1C` as the compound, how does the inhibition read?
The inhibition was -1.23% (inactive).

With `CC(/C=C1\SC(=S)N(NC(=O)c2ccncc2)C1=O)=C\c1ccccc1` as the compound, how does the inhibition read?
The inhibition was 13.9% (inactive).

Which inhibition does the source give for `Nc1nonc1-c1nc2ccccc2n1CC(=O)O` here?
The inhibition was 11.2% (inactive).

For `NNC(=O)CSc1nnnn1-c1ccccc1`, which inhibition is on record?
Its inhibition is -3.57% (inactive).

`O=C(N/N=C\c1ccc(-c2ccccc2[N+](=O)[O-])o1)C1COc2ccccc2O1` (stereo unspecified) was tested. Which inhibition did it give?
Its inhibition is 5.3% (inactive).

How did the inhibition turn out when `CN(C)Cc1c(O)ccc2c(-c3ccccc3)cc(=O)oc12` was run?
Its inhibition is 7.13% (inactive).

How did the inhibition turn out when `Cc1nc2ccc(Cl)cc2c(-c2ccccc2F)c1CC(=O)O` was run?
Its inhibition is 16.3% (inactive).

For `O=c1oc2c(CN3CCCCC3)c(O)ccc2c2c1CCCCC2`, which inhibition is on record?
The inhibition was 42.2% (active).

For `COc1cc2c(cc1OC)CN(C(=O)CSc1nc(C)cc(C)c1C#N)CC2`, which inhibition is on record?
Its inhibition is 3.39% (inactive).

With `CCNC(=O)COc1ccc(/C=N/NC(=O)c2cccnc2)cc1OC` as the compound, how does the inhibition read?
Its inhibition is 3.71% (inactive).

Which inhibition does the source give for `Cc1ccc(CNC(=O)CN(CCc2ccccc2)S(C)(=O)=O)cc1` here?
The inhibition was 1.36% (inactive).

How did the inhibition turn out when `Cc1ccc(-n2c(N)c(C(=O)N3CCOCC3)sc2=S)cc1` was run?
Its inhibition is -1.83% (inactive).

How did the inhibition turn out when `O=[n+]1c2c(n([O-])c3ccccc31)CCC2` was run?
Its inhibition is 26.1% (active).

For `CC1(C)CC(=O)c2c(oc3ccc(NS(=O)(=O)c4cccc5cccnc45)cc23)C1`, which inhibition is on record?
Its inhibition is 3.99% (inactive).

Which inhibition does the source give for `CCC(C)(C)n1nnnc1C(c1ccc2ncccc2c1)N1CCN(c2ccc(O)cc2)CC1` (stereo unspecified) here?
The inhibition was 4.2% (inactive).

`COc1ccc(C(=O)ON=C2CCN(c3ccc([N+](=O)[O-])cc3)CC2)cc1` was tested. Which inhibition did it give?
Its inhibition is 4.56% (inactive).

Which inhibition does the source give for `CCCCOc1ccc(C(=O)O)cc1` here?
Its inhibition is 9.1% (inactive).

With `O=S(=O)(Nc1cccnc1)c1ccc(Cl)cc1` as the compound, how does the inhibition read?
Its inhibition is 1.51% (inactive).

How did the inhibition turn out when `O=C(Cn1cccc1C(=O)c1ccccc1)NCc1ccccn1` was run?
Its inhibition is 4.68% (inactive).

With `Cc1ccc(S(=O)(=O)N2c3ccccc3CC2C)cc1` (stereo unspecified) as the compound, how does the inhibition read?
Its inhibition is 2.44% (inactive).

For `Cc1ccc(S(=O)(=O)Nc2ccccc2-c2ccccc2NS(=O)(=O)c2ccc(C)cc2)cc1`, which inhibition is on record?
The inhibition was 17.1% (inactive).

How did the inhibition turn out when `Cc1ccccc1NS(=O)(=O)c1cc(C(=O)N2CCCC2)ccc1C` was run?
The inhibition was 4.97% (inactive).
